PubChem BioAssay (NCI)
The panel holds about 79,000 compounds, 15% with a hit somewhere; the sample as a whole holds those more often. No stated cut-off is given here; in the data, active means growth inhibition above about 70%; inactive means the rest.

Legend:
[1] = NCI Yeast Anticancer Drug Screen. Data for the rad50 strain (AID 155);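 further: 0% = growth of vehicle-only cultures of the same strain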; conditions: S. cerevisiae rad50 strain growth inhibition; at 50.0 µM; hits give high values
Outline: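 Readout: growth inhibition relative to vehicle-treated cultures. Compound exposure was carried out in a genetically defined yeast strain deficient in DNA damage repair.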

[2] = NCI Yeast Anticancer Drug Screen. Data for the mec2-1 strain (AID 157); conditions: S. cerevisiae mec2-1 strain, at 50.0 µM, hits give high values
Outline: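 Test agents were screened against the mec2-1 yeast strain, with defined DNA repair or cell cycle alteration. Growth was scored as inhibition against vehicle-only controls.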

[3] = NCI Yeast Anticancer Drug Screen. Data for the sgs1 mgt1 strain (AID 161);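 further: 0% = growth of cultures given vehicle only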; conditions: S. cerevisiae sgs1 mgt1 strain, at 50.0 µM, hits give high values
Outline: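 Mutant yeast exposed to compound; growth scored against vehicle-only wells.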

[4] = NCI Yeast Anticancer Drug Screen. Data for the cln2 rad14 strain (AID 165);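 further: 0% = growth equal to vehicle treated cultures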; conditions: S. cerevisiae cln2 rad14 strain, at 50.0 µM, hits give high values
Outline: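 Growth of compound-exposed yeast (cln2 rad14 genotype) measured and expressed as inhibition relative to vehicle.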

[5] = NCI Yeast Anticancer Drug Screen. Data for the bub3 strain (AID 167); conditions: S. cerevisiae bub3 mutant strain, at 50.0 µM, hits give high values
Outline: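 Readout: yeast growth inhibition, expressed relative to vehicle-only wells. The test organism is a mutant strain from a panel with lesions in DNA repair or checkpoint genes.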

[6] = NCI Yeast Anticancer Drug Screen. Data for the mlh1 rad18 strain (AID 175); conditions: S. cerevisiae mlh1 rad18 strain growth inhibition; at 50.0 µM; hits give high values
Outline: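 In this whole-cell yeast screen, a strain with altered DNA damage repair is challenged with compound, and its growth is measured against matched vehicle-treated controls.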

Measured: growth inhibition

CCOC12CC(OC(=O)N1)C(C)C1OC1(C)C(OC(=O)C(C)N(C)C(C)=O)CC(=O)N(C)c1cc(cc(OC)c1Cl)C/C(C)=C/C=CC2OC (stereo unspecified)
inactive: [1] -21.1% | [2] -29.6% | [3] -30.9% | [4] -0.4% | [5] -20.4% | [6] -5.25%

COC(=O)C(CC(=O)[C@H]1CC[C@H]2[C@@H]3CC=C4C[C@@H](OC(C)=O)CC[C@]4(C)[C@H]3CC[C@]12C)OC(C)=O (stereo partly specified)
inactive: [1] 18.7% | [2] -6.2% | [3] 26.7% | [4] 28.9% | [5] -1.75% | [6] 8.7%

CCOC(=O)C(CC1OCCO1)C1=NC(C)(C)CC(C)O1 (stereo unspecified)
inactive: [1] -18.4% | [2] 1.2% | [3] -11.4% | [4] -0.05% | [5] -7% | [6] 3.85%

O=C(Cl)/C=C/c1ccccc1
inactive: [1] 37.1% | [2] 15.5% | [3] 27.9% | [4] -29.1% | [5] 23.9% | [6] 34.9%

NC(CO)C(=O)NCCS(=O)(=O)O (stereo unspecified)
inactive: [1] -10.7% | [2] 9.6% | [3] -3.7% | [4] 22.1% | [5] -7.05% | [6] -6.95%

COS(=O)c1cc(Cl)cc(Cl)c1O (stereo unspecified)
inactive: [1] -0.6% | [2] 4.55% | [3] -10.7% | [4] -28.2% | [5] -0.85% | [6] 2.25%

CCCCCCCCCCCCCCSc1ccc2ccccc2c1
inactive: [1] -9.15% | [2] 9.3% | [3] -2.7% | [4] -20.2% | [5] -8.65% | [6] -20.3%

O=C(OC1CCCC1)c1ccccc1
inactive: [1] 5.3% | [2] 9.9% | [3] -26.1% | [4] -29.1% | [5] -10.2% | [6] -2.2%

CCCCCCCCCCCCCCCCCC(=O)OCC(COC(C)=O)OC(C)=O (stereo unspecified)
inactive: [1] -3.45% | [2] -5.05% | [3] -3.8% | [4] -46.1% | [5] -1.2% | [6] 4.8%

CC(=O)C1C[C@]2(O)[C@@]3(C)CO[C@]2(C)CC1(O)C3 (stereo partly specified)
inactive: [1] 3.45% | [2] 11.4% | [3] 17.9% | [4] 7.2% | [5] 20.2% | [6] 12.9%

O=C1CSC(c2ccccc2[N+](=O)[O-])N1c1ccc(-n2c(-c3ccccc3)nc3ccccc3c2=O)cc1 (stereo unspecified)
inactive: [1] -8.95% | [2] -10.1% | [3] -4.05% | [4] -16.1% | [5] 13.3% | [6] 7.6%

Cc1cc2c(C)nn(Cc3ccc(Cl)cc3Cl)c2c(C#N)c1C
inactive: [1] 18.2% | [2] -14.8% | [3] 24.9% | [4] 20.1% | [5] 5.8% | [6] 31.6%

O=C1C(Cc2ccccc2)C(=O)N2c3ccccc3C=CC2N1c1ccccc1 (stereo unspecified)
inactive: [1] 13.2% | [2] 13.7% | [3] 4.6% | [4] 0.55% | [5] -10% | [6] 8.45%

COC1=C(OCc2ccccc2)C(=O)OC1C(O)CO (stereo unspecified)
inactive: [1] -3.1% | [2] 11.4% | [3] 0.5% | [4] -1.3% | [5] -7.55% | [6] -12%

C/C=C/C(=O)N(CC)CC
inactive: [1] 9% | [2] -4.25% | [3] 3.75% | [4] 1.65% | [5] -24.9% | [6] 10.8%

[Cl][Cu][Cl].c1ccc2c(c1)Sc1ccccc1[N+]2=c1ccc2nc3ccccc3sc-2c1
inactive: [1] 26.1% | [2] 45.8% | [3] 29.8% | [4] 2.7% | [5] 29.9% | [6] 35%

OCC(CBr)(CBr)CBr
inactive: [1] 2.45% | [2] -2% | [3] 8.25% | [4] 19.3% | [5] 4.45% | [6] -3.85%

O=C(O)Cc1n[nH]c(=O)c2ccccc12
inactive: [1] -21.1% | [2] -5.2% | [3] -0.45% | [4] -2.75% | [5] -25.9% | [6] -7.7%

O=C(CSc1nnc(Cc2ccccc2)o1)Nc1ccc(Cl)cc1Cl
inactive: [1] -18.8% | [2] -41% | [3] -41.3% | [4] -10.7% | [5] -10.2% | [6] -14%

Nc1nc2c(ccc3ccccc32)[nH]1
inactive: [1] -19.8% | [2] 6.8% | [3] 8.4% | [4] 6.5% | [5] 10.3% | [6] 21.6%

C=CC(C)(O)/C=C/C=C(\C)C(CC1OC1(C)C)OC(=O)/C(C)=C\C (stereo unspecified)
inactive: [1] -10.8% | [2] -16.9% | [3] 3.55% | [4] 10.3% | [5] -19.6% | [6] -64.1%

Brc1ccc2oc3ccccc3c2c1
inactive: [1] 24.4% | [2] -2.45% | [3] 18.4% | [4] -5.5% | [5] 6.75% | [6] 24.8%

CC(=O)c1ccc2ccc3ccccc3c2c1O
inactive: [1] -3.85% | [2] -8.75% | [3] -14.3% | [4] -30.6% | [5] -8.4% | [6] 5.25%

Cc1ccc(S(=O)(=O)OCC2C(COS(=O)(=O)c3ccc(C)cc3)C3C4C5C2C2C3C4C52)cc1 (stereo unspecified)
inactive: [1] -15.9% | [2] -0.3% | [3] 9.75% | [4] 13.8% | [5] -5.5% | [6] -21.5%

CC(C)OC(=O)CC1CCCCC1
inactive: [1] -4% | [2] -4.4% | [3] -14.1% | [4] 2.95% | [5] 3.9% | [6] 3.15%

Cc1[nH]c2nccn2c(=O)c1CCCl
inactive: [1] 10.2% | [2] -14.7% | [3] 9.6% | [4] -13.2% | [5] -13.6% | [6] 7.1%

Clc1ccc2cn[nH]c2c1
inactive: [1] -50.4% | [2] -28.1% | [3] -23.2% | [4] 3.3% | [5] -18.9% | [6] -9.3%

C[N+](C)(C)C1C2(CCCCC2)NC(=O)C12CCCCC2 (stereo unspecified)
inactive: [1] 5.6% | [2] -0.75% | [3] -11.5% | [4] -3.1% | [5] -5.85% | [6] -2.9%

CN(C)c1ccc(/C=C/c2nc3ccc([N+](=O)[O-])cc3[nH]2)cc1
inactive: [1] -2.4% | [2] 3.6% | [3] 9.65% | [4] 14.2% | [5] 0.6% | [6] 0.1%

COc1cccc(C2c3cc4c(cc3OC(N3CCCC3)C2C)OCO4)c1O (stereo unspecified)
inactive: [1] 13.6% | [2] -18.6% | [3] 3.3% | [4] -19.8% | [5] 12.3% | [6] -11.1%

Cc1cccc2c1C(=O)C1(Cc3ccccc3C1=O)C2 (stereo unspecified)
inactive: [1] -13.4% | [2] -6.95% | [3] -15.1% | [4] -5.15% | [5] 2.4% | [6] -3.2%

C[N+](C)(C)c1ccc2c(c1)CCC/C2=N\N
inactive: [1] 12.8% | [2] 9% | [3] 11.6% | [4] -9.2% | [5] 13.5% | [6] 4.3%

Nc1cc2c(cc1[N+](=O)[O-])-c1cccc(F)c1C2
inactive: [1] 63.6% | [2] 7.65% | [3] 0.65% | [4] 10.8% | [5] -9.15% | [6] 33%

Cc1ccc(C2=C(c3ccc(C)cc3)CS(=O)(=O)C2)cc1
inactive: [1] 22.2% | [2] -5.55% | [3] -0.4% | [4] -6% | [5] -18.8% | [6] -26.1%

CNC(CCCC1CCCCC1)C(=O)O (stereo unspecified)
inactive: [1] -2.85% | [2] 5.7% | [3] -0.15% | [4] 11.4% | [5] 12.8% | [6] -7.35%

Nc1cc(N)cc([N+](=O)[O-])c1
inactive: [1] -9.75% | [2] -16.4% | [3] -8% | [4] -13.7% | [5] 8.8% | [6] 15.2%

COc1cc2c(cc1OC)[C@H]1Cc3cc(OC)c(OC)cc3[C@@H](C2)N1C(C)=O
inactive: [1] -2.1% | [2] -11.2% | [3] -16.6% | [4] 22.6% | [5] 20.9% | [6] -3.6%

Cc1ccccc1/C=N/NC(=O)c1cccc2ccccc12
inactive: [1] -6.85% | [2] 0.8% | [3] -10.8% | [4] -23% | [5] 0.75% | [6] 0.6%

COc1ccc(C(=O)c2c(C(=O)O)ccc3ccccc23)cc1
inactive: [1] 9.55% | [2] 2.25% | [3] 11.3% | [4] -39.3% | [5] 6.75% | [6] -21.5%

COC(=O)C1=C(C)C=C(N2CCOCC2)C(C(=O)OC)C1c1ccccc1 (stereo unspecified)
inactive: [1] -0.85% | [2] -16.2% | [3] -11.4% | [4] -3.1% | [5] -1.55% | [6] 9%

COC12OCCN(C)C1=CC(=O)C1=NNC(C)C12 (stereo unspecified)
inactive: [1] -37% | [2] -1.6% | [3] -8% | [4] -27% | [5] -11.8% | [6] -36.5%
